About 79,000 compounds went through this panel and 15% of them were active in at least one assay; those are over-represented in the sample as a whole. The source made the active and inactive calls. Cut-off read from the data, not from the text of the source: active = growth inhibition above about 70%; inactive = the rest.
What was measured:
[1] = NCI Yeast Anticancer Drug Screen. Data for the rad52 strain (AID 147);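 note: 0% = growth of vehicle-treated control cultures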; settings: S. cerevisiae rad52 mutant growth inhibition, hits give high values
Summary of the method: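 Inhibition of yeast growth, referenced to vehicle controls, was the measured output for a strain with defective DNA damage repair.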

[2] = NCI Yeast Anticancer Drug Screen. Data for the wt1 strain (AID 149);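 note: 0% = growth of vehicle-treated wt1 cultures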; settings: S. cerevisiae wt1 strain (SPY 50644) growth inhibition, hits give high values
Summary of the method: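 Readout: yeast growth inhibition, normalised to vehicle controls, in the wt1 strain exposed to test compounds.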

[3] = NCI Yeast Anticancer Drug Screen. Data for the rad50EPP+ strain (AID 151);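 note: 0% = growth of vehicle-treated control cultures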; settings: S. cerevisiae rad50 mutant strain, hits give high values
Summary of the method: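 Genetically defined yeast (rad50EPP+, DNA damage repair alteration) is grown with compound, and inhibition of growth is expressed relative to vehicle-treated controls.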

[4] = NCI Yeast Anticancer Drug Screen. Data for the mgt1 strain (AID 153); settings: S. cerevisiae mgt1 mutant growth inhibition, hits give high values
Summary of the method: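 In the mgt1 strain, test compounds were added and growth inhibition was determined relative to vehicle-treated controls.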

[5] = NCI Yeast Anticancer Drug Screen. Data for the rad50 strain (AID 155);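 note: 0% = growth of vehicle-only cultures of the same strain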; settings: S. cerevisiae rad50 strain growth inhibition, hits give high values
Summary of the method: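 Compounds were tested on a yeast strain with an engineered DNA damage repair alteration; the reported value is growth inhibition normalised to vehicle treatment.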

[6] = NCI Yeast Anticancer Drug Screen. Data for the mec2-1 strain (AID 157); settings: S. cerevisiae mec2-1 strain, hits give high values
Summary of the method: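 Each compound was tested on mec2-1 yeast, a strain altered in DNA damage repair or cell cycle control. Growth inhibition is reported relative to vehicle.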

[7] = NCI Yeast Anticancer Drug Screen. Data for the rad14 strain (AID 159);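 note: 0% = growth of vehicle-treated control cultures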; settings: S. cerevisiae rad14 strain growth inhibition, hits give high values
Summary of the method: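 Compound-treated yeast with a defined DNA-repair lesion; growth inhibition normalised to vehicle-treated cultures.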

[8] = NCI Yeast Anticancer Drug Screen. Data for the sgs1 mgt1 strain (AID 161);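 note: 0% = growth of cultures given vehicle only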; settings: S. cerevisiae sgs1 mgt1 strain, hits give high values
Summary of the method: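 Genetically altered yeast, compound exposure, growth inhibition relative to vehicle.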

[9] = NCI Yeast Anticancer Drug Screen. Data for the CLN2oe strain (AID 163);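 note: 0% = growth of vehicle-only control cultures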; settings: S. cerevisiae CLN2oe strain, hits give high values
Summary of the method: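 First, the altered yeast strain was treated with each compound; second, its growth was measured; finally, inhibition was derived by comparison with vehicle controls.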

[10] = NCI Yeast Anticancer Drug Screen. Data for the cln2 rad14 strain (AID 165);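 note: 0% = growth equal to vehicle treated cultures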; settings: S. cerevisiae cln2 rad14 strain, hits give high values
Summary of the method: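 Test compounds were added to cln2 rad14 yeast cultures; inhibition of growth was then determined by comparison with vehicle treatment.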

[11] = NCI Yeast Anticancer Drug Screen. Data for the bub3 strain (AID 167); settings: S. cerevisiae bub3 mutant strain, hits give high values
Summary of the method: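 Growth of a checkpoint-deficient yeast mutant is measured after compound exposure. Values represent inhibition relative to vehicle.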

[12] = NCI Yeast Anticancer Drug Screen. Data for the wt2 strain (AID 169);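 note: 0% = growth of vehicle-treated yeast cultures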; settings: S. cerevisiae wt2 strain growth inhibition, hits give high values
Summary of the method: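 The panel's yeast strains carry defined changes in DNA repair or cell cycle genes. Each strain is grown with compound, and growth loss is scored relative to vehicle.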

[13] = NCI Yeast Anticancer Drug Screen. Data for the mlh1 strain (AID 171);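 note: 0% = growth of vehicle-treated control cultures of the same strain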; settings: S. cerevisiae mlh1 strain growth inhibition, hits give high values
Summary of the method: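 Inhibition values reflect reduced yeast growth in the presence of compound, referenced to vehicle controls, using a strain chosen for its alteration in DNA repair or cell cycle control.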

[14] = NCI Yeast Anticancer Drug Screen. Data for the sgs1 strain (AID 173);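 note: 0% = growth of vehicle-only control cultures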; settings: S. cerevisiae sgs1 mutant, hits give high values
Summary of the method: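 Vehicle-treated cultures served as reference for growth inhibition of a yeast strain altered in DNA damage repair or cell cycle control after compound exposure.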

[15] = NCI Yeast Anticancer Drug Screen. Data for the mlh1 rad18 strain (AID 175); settings: S. cerevisiae mlh1 rad18 strain growth inhibition, hits give high values
Summary of the method: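 Inhibition values reflect reduced growth of mutant yeast versus vehicle-treated controls following compound exposure; the mutations affect DNA damage repair.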

[16] = NCI Yeast Anticancer Drug Screen. Data for the rad18 strain (AID 177); settings: S. cerevisiae rad18 mutant growth inhibition, hits give high values
Summary of the method: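 Steps: expose repair-mutant yeast to compound; measure growth; express as inhibition relative to vehicle control.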

[17] = at 5.0 µM (retest, dose inferred, filed as 0.5)
[18] = at 50.0 µM (retest, dose inferred, filed as 5.0)

Measured: growth inhibition

O=C(/C=C\c1cccc(C(F)(F)F)c1)c1ccccc1
inactive: [1]; at 1.2 µM -3% | [1]; at 3.7 µM -2% | [1]; at 11.0 µM -1% | [1]; at 33.0 µM -3% | [1]; at 100.0 µM -3% | [2]; at 1.2 µM -1% | [2]; at 3.7 µM 2% | [2]; at 11.0 µM -1% | [2]; at 33.0 µM -3% | [2]; at 100.0 µM -5% | [3]; at 1.2 µM 1% | [3]; at 3.7 µM 0% | [3]; at 11.0 µM 3% | [3]; at 33.0 µM 4% | [3]; at 100.0 µM 9% | [4]; at 1.2 µM -3% | [4]; at 3.7 µM -1% | [4]; at 11.0 µM -3% | [4]; at 33.0 µM -2% | [4]; at 100.0 µM -4% | [5]; at 1.2 µM -3% | [5]; at 3.7 µM -3% | [5]; [17] -5% | [5]; at 11.0 µM -1% | [5]; at 33.0 µM -4% | [5]; [18] 40% | [5]; at 50.0 µM 20.3% | [5]; at 100.0 µM -1% | [6]; at 1.2 µM -4% | [6]; at 3.7 µM 0% | [6]; [17] -19% | [6]; at 11.0 µM 0% | [6]; at 33.0 µM 1% | [6]; [18] 3% | [6]; at 50.0 µM 20.1% | [6]; at 100.0 µM -5% | [7]; at 1.2 µM -2% | [7]; at 3.7 µM 1% | [7]; at 11.0 µM 2% | [7]; at 33.0 µM -2% | [7]; at 100.0 µM -3% | [8]; [17] 18% | [8]; [18] 59% | [8]; at 50.0 µM 36.4% | [9]; at 1.2 µM -2% | [9]; at 3.7 µM -11% | [9]; at 11.0 µM -5% | [9]; at 33.0 µM -5% | [9]; at 100.0 µM -10% | [10]; [17] 8% | [10]; [18] 10% | [10]; at 50.0 µM 1.55% | [11]; at 1.2 µM -2% | [11]; at 3.7 µM -6% | [11]; [17] 11% | [11]; at 11.0 µM -2% | [11]; at 33.0 µM -3% | [11]; [18] 49% | [11]; at 50.0 µM 26.1% | [11]; at 100.0 µM -9% | [12]; at 1.2 µM -2% | [12]; at 3.7 µM 0% | [12]; at 11.0 µM -2% | [12]; at 33.0 µM -2% | [12]; at 100.0 µM -4% | [13]; at 1.2 µM -2% | [13]; at 3.7 µM -2% | [13]; at 11.0 µM -2% | [13]; at 33.0 µM -3% | [13]; at 100.0 µM -1% | [14]; at 1.2 µM -2% | [14]; at 3.7 µM -3% | [14]; at 11.0 µM 1% | [14]; at 33.0 µM 0% | [14]; at 100.0 µM 3% | [15]; [17] 16% | [15]; at 50.0 µM 25.9% | [16]; at 1.2 µM 0% | [16]; at 3.7 µM 1% | [16]; at 11.0 µM 7% | [16]; at 33.0 µM 22% | [16]; at 100.0 µM 57%
active: [15]; [18] 78%

COc1cccc2c1C(=O)c1c(O)c3c(c(O)c1C2=O)CC(O)(C(O)CO)CC3OC1CC(N2CCOCC2)C(O)C(C)O1 (stereo unspecified)
inactive: [5]; at 50.0 µM 56.9% | [8]; [17] 22% | [10]; [17] 18% | [10]; [18] 61% | [11]; [17] 25%
active: [1]; at 1.2 µM 96% | [1]; at 3.7 µM 96% | [1]; at 11.0 µM 96% | [1]; at 33.0 µM 96% | [1]; at 100.0 µM 96% | [2]; at 1.2 µM 96% | [2]; at 3.7 µM 96% | [2]; at 11.0 µM 97% | [2]; at 33.0 µM 97% | [2]; at 100.0 µM 97% | [3]; at 1.2 µM 84% | [3]; at 3.7 µM 96% | [3]; at 11.0 µM 97% | [3]; at 33.0 µM 97% | [3]; at 100.0 µM 97% | [4]; at 1.2 µM 97% | [4]; at 3.7 µM 97% | [4]; at 11.0 µM 97% | [4]; at 33.0 µM 98% | [4]; at 100.0 µM 97% | [5]; at 1.2 µM 96% | [5]; at 3.7 µM 97% | [5]; [17] 98% | [5]; at 11.0 µM 97% | [5]; at 33.0 µM 97% | [5]; [18] 98% | [5]; at 100.0 µM 97% | [6]; at 1.2 µM 97% | [6]; at 3.7 µM 97% | [6]; [17] 99% | [6]; at 11.0 µM 98% | [6]; at 33.0 µM 98% | [6]; [18] 99% | [6]; at 50.0 µM 91.3% | [6]; at 100.0 µM 98% | [7]; at 1.2 µM 95% | [7]; at 3.7 µM 96% | [7]; at 11.0 µM 96% | [7]; at 33.0 µM 97% | [7]; at 100.0 µM 97% | [8]; [18] 90% | [8]; at 50.0 µM 91.5% | [9]; at 1.2 µM 96% | [9]; at 3.7 µM 97% | [9]; at 11.0 µM 97% | [9]; at 33.0 µM 98% | [9]; at 100.0 µM 98% | [10]; at 50.0 µM 90.8% | [11]; at 1.2 µM 98% | [11]; at 3.7 µM 98% | [11]; at 11.0 µM 98% | [11]; at 33.0 µM 98% | [11]; [18] 93% | [11]; at 50.0 µM 93.5% | [11]; at 100.0 µM 98% | [12]; at 1.2 µM 96% | [12]; at 3.7 µM 97% | [12]; at 11.0 µM 96% | [12]; at 33.0 µM 97% | [12]; at 100.0 µM 98% | [13]; at 1.2 µM 97% | [13]; at 3.7 µM 97% | [13]; at 11.0 µM 97% | [13]; at 33.0 µM 98% | [13]; at 100.0 µM 98% | [14]; at 1.2 µM 97% | [14]; at 3.7 µM 97% | [14]; at 11.0 µM 97% | [14]; at 33.0 µM 98% | [14]; at 100.0 µM 98% | [15]; [17] 99% | [15]; [18] 98% | [15]; at 50.0 µM 91.1% | [16]; at 1.2 µM 96% | [16]; at 3.7 µM 96% | [16]; at 11.0 µM 97% | [16]; at 33.0 µM 97% | [16]; at 100.0 µM 98%
